p53 reactivation – qHTS assay for re-activators of p53 using a Luc reporter; H1299 p53-A138V BP100-luciferase reporter, luminescence, 24 h; Potency, µM (titrated, usually from 92.2 µM), inactives show at the highest dose activity change, positive = activation, most hits filed as activators; 320,000 tested, 0.063% active; AID 504706, 2011; also: potency is read from the fitted curve at half-maximal effect; % of control where 0% means no effect; nearly all actives have a fitted effect of over 45% in size
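p53-null H1299 cells stably carrying temperature-sensitive p53-A138V and a BP100-luciferase reporter were pinned with compounds (4-point, 1:5 series) and held 24 hrs at 37 deg C. Luminescence was read 10 min after detection reagent.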
miR-21 act – qHTS Assay for Modulators of miRNAs and/orActivators of miR-21; HeLa miR-21 FLuc reporter, luciferase, 48 h; Potency, µM (top dose mostly 38.3 µM), without a hit: at the top dose activity change, positive = activation, most hits filed as activators; 340,000 tested, under 10 active; AID 2288, 2010;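 also: % of control where 0% means no effect; miR-21 action dims this reporter so a rising signal means less miR-21 action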
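Luminescence from a firefly luciferase reporter carrying a miR-21 binding site downstream, stably expressed under a CMV promoter in HeLa cells that make miR-21 endogenously, reports miRNA modulation after 48 h compound exposure up to approximately 40uM final.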
ClpP mod – qHTS Assay for Activators of ClpP | 340,000 tested, 1.9% active | purified B. subtilis ClpP, FRET peptide cleavage, 20 min | Potency, µM (top dose mostly 57.5 µM), for the others: at the top dose activity change, negative = active | ATP-dependent Clp protease proteolytic subunit (Bacillus subtilis (strain 168)), P80244; active = well fitted falling curve with a large enough effect; inconclusive = small, poorly fitted or top-dose-only effect; inactive = no such curve, though single readings can be large or run the other way; also: potency is read from the fitted curve at half-maximal effect; the source files actives as falling curves though it sought activators and does not explain the sign; nearly all actives have a fitted effect of over 65% in size
Target sequence (P80244 whole entry, looked up): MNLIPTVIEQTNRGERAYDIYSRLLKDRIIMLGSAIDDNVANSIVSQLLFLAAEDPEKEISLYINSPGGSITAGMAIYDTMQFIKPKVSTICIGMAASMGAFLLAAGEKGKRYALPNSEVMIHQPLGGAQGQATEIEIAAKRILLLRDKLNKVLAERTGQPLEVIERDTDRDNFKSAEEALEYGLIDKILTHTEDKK
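FRET quenching reversal measured ClpP activation: 10 microg/mL B. subtilis ClpP at pH 8 with the FRET-FV decapeptide, read at 430 nm after 320 nm excitation. The 20-min minus 0-min signal was scaled between DMSO/no-enzyme wells and ADEP (5.8 microM final).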
Nrf2 activator – qHTS of Nrf2 Activators. 410,000 tested, 0.31% active. AREc32 ARE-luciferase reporter (MCF7-derived line), luminescence, 24 h. AID 624171, 2012. Potency, µM (doses to about 46.1 µM), for inactives: at the highest dose activation, most hits filed as activators; also: potency is read from the fitted curve at half-maximal effect; % of control where 0% means no effect; nearly all actives have a fitted effect of over 65% in size
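ARE activation measured as luciferase luminescence (Steady-Glo, 30 min RT) in AREc32_Fluc cells after 24 hr compound exposure at 37 deg C, 5% CO2; cells seeded overnight at 1000/well in OPTI-MEM, 5% FBS.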
A549 viability – Nrf2 qHTS screen for inhibitors: counterscreen for cytotoxicity. 390,000 tested, 0.16% active. Potency, µM (doses to about 46 µM), inactives show at the top dose activity change, negative = cytotoxicity, hits mostly inhibitors. A549 ARE-Fluc cells, CellTiter-Fluor viability, 18-24 h; also: potency is read from the fitted curve at half-maximal effect; % is scaled to controls: 0 for no effect and ±100 for the full control effect
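A549 ARE-Fluc cells in 5% FBS OPTI-MEM, 5000 cells/well, rested 2 h then exposed to compounds in concentration-response for 18-24 h at 37 °C. Viability by CellTiter-Fluor fluorescence (Ex 405/Em 525) after 30 min; luciferase luminescence (BugLite, 15 min, RT) read afterwards.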
Nrf2 inh – Nrf2 qHTS screen for inhibitors. Potency, µM (highest dose often 46 µM), for inactives: top-dose activity change, negative = inhibition, usual class: inhibitors. A549 ARE-Fluc reporter, luciferase luminescence, 18-24 h. 360,000 tested, 2.1% active; also: potency is read from the fitted curve at half-maximal effect; % is scaled to controls: 0 for no effect and ±100 for the full control effect; nearly all actives have a fitted effect of over 60% in size
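Reporter: ARE-Fluc in A549. Exposure: 18-24 h, 37 °C, 5% CO2, 5% FBS OPTI-MEM. Readouts: fluorescent cytotoxicity (CellTiter-Fluor), then luminescent Nrf2 signal after BugLite.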
* hit, by the source's call; u = inconclusive; x = not tested or not shown; ! = not confirmed by another sample; [ ] = dose if it differs, or a comment. Sampled rows, rich in hits. Any-hit rate of the full collection: about 3.7%. Unless noted, calls follow the shape of the dose curve; as a rule, active = well fitted curve in the direction sought with a large enough effect; inconclusive = small, poorly fitted or top-dose-only effect, or another doubt; inactive = no such curve, though single readings can be large; an effect the other way counts as inactive or inconclusive.

SMILES | p53 reactivation | miR-21 act | ClpP mod | Nrf2 activator | A549 viability | Nrf2 inh
Cc1cc(N2CCCCC2)n2nc(C)c(-c3ccccc3)c2n1 | 22% | -17% | -18% | 6% | -10% | x
CCn1c(N2CCN(S(=O)(=O)c3ccccc3C(F)(F)F)CC2)nc2ccccc21 | 4% | 25% | -1% | 3% | -13% | 21µM*
O=C(OCC#CCSc1nnc(-c2cccc3ccccc23)o1)c1sc2ccccc2c1Cl | x | x | x | x | 0% | 1%
O=C(Cn1c2ccccc2c(=O)c2ccccc21)Nc1ccccc1F | 10% | -5% | 13µM* | 0%[9.22 µM] | 16% | -9%
C/C(=N\Nc1nccnc1Cl)c1ccc(O)cc1 | 8% | -52% | 0% | 23% | -6% | 28%
COc1ccc(NC(=O)c2ccc3c(=O)n(-c4ccc(OC)cc4OC)c(=S)[nH]c3c2)c(OC)c1 | 1% | 11% | 1% | 0% | -10% | 26µM*
CCOc1ccc(N(Cc2cc3cc(OC)ccc3[nH]c2=O)S(C)(=O)=O)cc1 | -7% | -7% | 28µM* | 0% | -19% | -3%
CC1CCN(S(=O)(=O)c2ccc3nc(NCc4ccccc4)ccc3c2)CC1 | x | 21% | 5% | 0% | -15% | 16µM*
CN(C)S(=O)(=O)c1ccc2[nH]cc(/C=C/c3nc4ccccc4c(=O)n3-c3ccccc3)c2c1 | 0% | 5% | 22% | 0% | 1%[1.84 µM] | 10µM*
CCN1CCN(S(=O)(=O)c2ccc(Oc3ccccc3OC)cc2)CC1 | -1% | 2% | 20µM* | 5% | 0% | u
Cc1nc2ccc(NS(=O)(=O)c3c(F)cc(F)cc3Br)cc2s1 | 11% | x | 0% | 0% | -1% | 21µM*
CCCN(CCC)C(=O)/C=C/c1cccc([N+](=O)[O-])c1 | -1% | -3% | 0% | 12% | 12% | -8%
Cc1nc(NC(=O)c2ccccc2)sc1-c1csc(NCc2ccccc2)n1 | 13% | 0% | 0% | 3% | -16% | 21µM*
COc1ccc(-n2nnnc2-c2ccccc2)cc1 | 13% | 18% | -1% | 0% | -17% | 12%
CC(C)=CC(=O)Oc1ccc(C(=O)N(C)c2ccccc2I)cc1 | x | x | x | x | -1% | 7%
Cc1c(Br)cc(F)c([S+](=O)([O-])N2CCN([S+](=O)([O-])c3ccc4c(c3)OCCO4)CC2)c1F | x | x | x | x | 1% | 8%
Cc1ccc(Cl)cc1N1CCN(C(=O)C(C)n2ncn3cccc3c2=O)CC1 (stereo not given) | 1% | 14% | -3% | 0% | u | 18µM*!
COc1ccc2[nH]c(=O)c(CN(c3ccc(C)c(C)c3)S(C)(=O)=O)cc2c1 | 0% | -5% | x | 0% | 0% | u
CCOC(=O)c1ccccc1NC(=O)C(=O)Nc1ccc2nc3n(c(=O)c2c1)CCCCC3 | x | -12% | 2% | 1% | 6% | 8%
CN(Cc1ccc(F)cc1)C(=O)c1cccc(S(=O)(=O)N2CCN(c3ccc(F)cc3)CC2)c1 | 7% | x | -2% | 0% | -16% | 18µM*
COc1ccc(-c2cc(C(F)(F)F)nc(SCCC(=O)NCc3ccccc3)n2)cc1 | -1% | -2% | 13µM* | 0% | -7% | -17%
O=c1c2ccccc2n(Cc2c(F)cccc2Cl)c(=O)n1CCc1ccccc1 | x | -8% | -1% | 4% | -2% | 12%
CC(Nc1oc(-c2ccco2)nc1C#N)c1ccccc1 (stereo not given) | -6% | -10% | 7.9µM* | 18% | 13% | -3%
CCN1CCN(Cc2ccc(NC(=O)c3ccc(C)c(NC(=O)c4ccno4)c3)cc2C(F)(F)F)CC1 | 2% | 17% | -1% | 0% | 7% | -7%

Source: PubChem BioAssay (National Center for Advancing Translational Sciences (NCATS))
